Results taken from PubChem BioAssay AID1220 (Sanford-Burnham Center for Chemical Genomics, 2008).
In all, about 190,000 compounds went through this assay and about 1,300 (0.68%) were called active. The sample holds actives, similar compounds and a random draw of the others, so the mix is not that of the screen. A number with no mark means an inactive call. Rule as the data show it: active = inhibition above about 50%; inactive = the rest.

Each compound was assayed against Mannose-6-phosphate isomerase (Homo sapiens) (UniProt P34949) (assay: human PMI inhibitors, high substrate, primary screen, biochemical, fluorescence intensity, high mannose 6-phosphate (AID 1220)). Conditions: recombinant PMI enzyme, coupled fluorescence intensity; at 20 µM; stronger effect = higher value.
Sequence of Mannose-6-phosphate isomerase (Homo sapiens) (P34949 whole entry, looked up): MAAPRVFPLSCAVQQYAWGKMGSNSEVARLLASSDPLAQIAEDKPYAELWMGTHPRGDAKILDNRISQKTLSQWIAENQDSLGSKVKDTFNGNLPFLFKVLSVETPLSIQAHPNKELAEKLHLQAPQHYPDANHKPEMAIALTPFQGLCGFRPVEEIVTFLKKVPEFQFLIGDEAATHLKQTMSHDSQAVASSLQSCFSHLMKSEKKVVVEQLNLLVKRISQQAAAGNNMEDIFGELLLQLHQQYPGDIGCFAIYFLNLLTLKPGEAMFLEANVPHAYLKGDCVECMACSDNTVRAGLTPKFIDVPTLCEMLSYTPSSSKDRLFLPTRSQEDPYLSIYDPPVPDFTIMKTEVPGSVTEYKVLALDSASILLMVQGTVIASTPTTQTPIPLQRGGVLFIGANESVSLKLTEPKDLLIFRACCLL

First: Clc1ncc(CSc2ccccc2)s1
Second: O=c1ccnc(NCCc2ccccc2)[nH]1
The inhibition of the first is lower: -2.5% for the first, -1.8% for the second.

First: COC(=O)c1ccccc1NC(=O)CNc1cc(Cl)ccc1N1CCOCC1
Second: O=C(COS(=O)c1ccccc1)Nc1cc(Cl)ccc1N1CCOCC1 (stereo not drawn)
The inhibition of the first is higher: 9.8% for the first, 8.4% for the second.

Going from `COc1ccccc1C(=O)Nc1ccccc1SC` to `COC1=C(c2ccccc2)C(=O)c2ccccc2C1=O`, the inhibition falls from 10.6% to -57.4%.

Going from `COc1ccc(S(=O)(=O)CCC(=O)N2c3ccccc3CC2C)cc1` (stereo not drawn) to `COc1ccc(CCNC(=O)CSc2nc3ccccc3o2)cc1`, the inhibition falls from 2% to 1.3%.

First: O=C(Nc1ccc2c(c1)OCO2)c1ccc(S(=O)(=O)NCC2CCCO2)cc1 (stereo not drawn)
Second: CN1CCOc2cc(S(=O)(=O)Nc3ccc(F)cc3)ccc21
The inhibition of the first is lower: -2.4% for the first, 0.5% for the second.

Going from `COc1ccc2c(C)cc(=O)[nH]c2c1` to `CCOC(=O)CSc1[nH]c2cc(OC)ccc2c1[N+](=O)[O-]`, the inhibition rises from -3% to 9.3%.

First: O=C(COC(=O)c1c2ccccc2cc2ccccc12)Nc1ncc(C(F)(F)F)cc1Cl
Second: Cn1ccc(C(=O)OCC(=O)Nc2cccc3ccccc23)n1
The inhibition of the first is higher: 2.9% for the first, 0.8% for the second.

Compared with `COc1ccc(CN=Cc2c(C(F)(F)F)[nH][nH]c2=O)cc1`, `COc1ccc(C(=O)N/N=C/c2c(CO)cnc(C)c2O)cc1` is lower in inhibition: -0.7% for the first, -36.3% for the second.

First: O=C1C(=C(O)c2ccccc2)C(=O)c2ccccc21
Second: O=C1C(c2ccncc2)=C(O)c2ccccc21
The inhibition of the first is lower: -47.9% for the first, -4.7% for the second.

Going from `CC(C)c1ccc(C2=C(O)c3ccccc3C(=O)C2=O)cc1` to `CC(C)c1ccc(CN(C)CC(O)c2ccccc2)cc1` (stereo not drawn), the inhibition falls from 22.2% to -2.2%.

First: COc1ccc(C(=S)Nc2ccc(C)cc2)cc1
Second: CC(=O)Nc1ccc(C(=O)n2nc(C)cc2C)cc1
The inhibition of the first is higher: 3.8% for the first, -3.3% for the second.

First: CC(C)(C)c1ccc(S(=O)(=O)N2CCCC2C(=O)N2CCOCC2)cc1 (stereo not drawn)
Second: CC(=O)Nc1ccc(S(=O)(=O)Nc2nc3ccccc3nc2N2CCCCCC2)cc1
The inhibition of the first is higher: 3.5% for the first, 2.2% for the second.

Going from `CCOC(=O)c1nn(-c2ccccc2F)c2nc(-c3ccco3)c(C#N)c(=O)n12` to `Cc1ccccc1-n1c(=O)c2ccccc2n2cnnc12`, the inhibition rises from -13.6% to 1.1%.

Going from `Cc1ccc(-n2c(=S)[nH]c3sc4c(c3c2=O)CCc2ccccc2-4)cc1` to `Cc1ccc(-n2c(=S)[nH]c3sc4c(c3c2=O)CCC4)cc1`, the inhibition falls from 24.1% to 9.7%.

First: CCN(Cc1ccncc1)S(=O)(=O)c1ccc(C(C)=O)cc1
Second: CC1Cc2cc(/C(O)=C3/C(=O)C(=O)N(CCCn4ccnc4)C3c3ccncc3)ccc2O1 (stereo not drawn)
The inhibition of the first is lower: -13.6% for the first, -10.1% for the second.

First: CCCCSc1cnn(-c2ccccc2)c(=O)c1SCCCC
Second: O=[N+]([O-])c1ccc2c(c1)ncn2-c1ccccc1
The inhibition of the first is higher: 5.9% for the first, -7.7% for the second.

Compared with `COc1ccc(CCNC(=O)CN2C(=O)NC(C)(c3ccc([N+](=O)[O-])cc3)C2=O)cc1` (stereo not drawn), `COc1ccc(C(=O)C2C(c3ccc(-c4ccccc4[N+](=O)[O-])o3)NC(=O)NC2(O)C(F)(F)F)cc1` (stereo not drawn) is higher in inhibition: -0.6% for the first, 43.4% for the second.

First: Cc1ccc(C2NC(=O)NC(O)(C(F)(F)F)C2C(=O)c2ccccc2)o1 (stereo not drawn)
Second: O=C1NC(c2ccc(-c3ccccc3[N+](=O)[O-])o2)C(C(=O)c2ccc(F)cc2)C(O)(C(F)(F)F)N1 (stereo not drawn)
The inhibition of the first is lower: -19.5% for the first, 42.1% for the second.

Going from `COc1cc(C2NC(=O)NC(O)(C(F)(F)F)C2C(=O)c2ccc(Cl)cc2)ccc1O` (stereo not drawn) to `COc1ccc(/C=N/NC(=O)c2cccc(NC(C)=O)c2)c(C(=O)O)c1OC`, the inhibition falls from 2.5% to -6.4%.

First: Cc1ccccc1-n1c(-c2ccncc2)n[nH]c1=S
Second: Cc1ccccc1N1CC(=O)N(c2ccccc2C)CC1=O
The inhibition of the first is lower: -11.7% for the first, -4.3% for the second.

First: O=C1C(c2ccc(F)cc2)N(Cc2ccc3c(c2)OCO3)C(=O)CN1C1CCCC1 (stereo not drawn)
Second: Cc1c(C(=O)OC2CCCC2)[nH]c2c1C(=O)CC(c1ccco1)C2 (stereo not drawn)
The inhibition of the first is lower: 7.2% for the first, 23.1% for the second.

First: CC1Cc2cc(/C(O)=C3/C(=O)C(=O)N(CCCn4ccnc4)C3c3cccnc3)ccc2O1 (stereo not drawn)
Second: CCN(Cc1cc(=O)n2ccsc2n1)Cc1nc2ccccc2c(=O)[nH]1
The inhibition of the first is higher: 3.7% for the first, -3.9% for the second.

First: COc1cc(-c2ccc(NC(=O)CN3CCC(C)CC3)c(OC)c2)ccc1NC(=O)CN1CCC(C)CC1
Second: CCOC(=O)c1sc(-c2ccc(OC)cc2)cc1NC(C)=O
The inhibition of the first is higher: 21% for the first, -4.9% for the second.

First: CCN(CC)c1ccc(/C=N/NC(=O)c2c[nH]c3ccccc23)cc1
Second: CCOC(=O)C(C)Oc1cccc2c(=O)n(CC(=O)Nc3ccc(OCC)cc3)ccc12 (stereo not drawn)
The inhibition of the first is higher: 21.6% for the first, 7.6% for the second.

Going from `COc1ccc(CCNC(=O)CCC(=O)Nc2nnc(C(C)C)s2)cc1OC` to `CCOCCCNC(=O)c1cn(CC(C)C)c(=O)c2cc(OC)c(OC)cc12`, the inhibition rises from 3.2% to 22.8%.

Going from `CCN1CCc2c(C#N)c(N3CCOCC3)nc(N3CCOCC3)c2C1` to `CCN1CCc2c(C#N)c(N3CCOCC3)nc(NCc3ccccc3)c2C1`, the inhibition rises from -3% to 19.3%.

Compared with `CC1(C)Cc2c(sc3nc(-c4cc5ccccc5o4)n(N)c(=O)c23)CO1`, `Cc1ccc(/C=C/C(=O)N2CC(=O)Nc3ccccc32)o1` is lower in inhibition: 7% for the first, 1.3% for the second.

First: CCN1C(=O)C(C)S/C1=N\S(=O)(=O)c1ccc(Cl)s1 (stereo not drawn)
Second: Cc1ccc(S(=O)(=O)Oc2ccc(C)cc2/C=N/N=C2\NC(=O)C(C)S2)cc1 (stereo not drawn)
The inhibition of the first is lower: -0.5% for the first, 8.8% for the second.

First: CC(C)CCN(C(=O)CNC(=O)c1cccs1)C(C(=O)NC1CCCC1)c1ccncc1 (stereo not drawn)
Second: CC(CCc1ccccc1)NC(=O)C(=O)N1CCOCC1 (stereo not drawn)
The inhibition of the first is lower: -1.9% for the first, 0.1% for the second.

Going from `O=C(NCCN1CCOCC1)c1ccc2ccccc2c1` to `c1ccc2c(NCCCN3CCOCC3)c3ccccc3nc2c1`, the inhibition rises from -3.6% to 8.7%.

Compared with `c1ccc(CCNc2ncnc3ccccc23)cc1`, `COc1cc(CNCCO)cc(Br)c1OCc1ccccc1` is lower in inhibition: 6.3% for the first, 1.8% for the second.

Compared with `Cc1nc([N+](=O)[O-])c(C(=O)OCc2ccccc2Br)n1C`, `CC(=Nc1ccccc1C)C1=C(O)CSC1=O` is higher in inhibition: -9.7% for the first, -8.7% for the second.

First: O=C(c1ccccc1)N(Cc1cccnc1)C1(C(=O)Nc2ccccc2)CCCCC1
Second: CN(Cc1cc(=O)n2ccsc2n1)c1ccccc1
The inhibition of the first is higher: -14% for the first, -17.6% for the second.

Compared with `NC(=O)C1CCN(C(=O)CSc2nc3ccccc3[nH]2)CC1`, `O=C1CN(C(=O)COC(=O)/C=C/c2ccco2)c2ccccc2N1` is lower in inhibition: 2.1% for the first, 1.6% for the second.

Compared with `COc1cc(=O)n(C)c2cc(N(C)C)ccc12`, `CN(C)c1ccc2c(=O)[nH][nH]c(=O)c2c1` is higher in inhibition: 6.9% for the first, 24.5% for the second.

First: CC(C)(C)NC(=O)NC(=O)COC(=O)c1cccc(F)c1
Second: CN(C)c1nc(OCCOC(=O)c2ccccc2)nc(N(C)C)n1
The inhibition of the first is higher: 10.3% for the first, 10% for the second.

Compared with `CCNC(=S)N(Cc1ccco1)Cc1cc2cc3c(cc2[nH]c1=O)OCCO3`, `CC(C)CNC(=S)N(Cc1ccco1)Cc1cc2cc3c(cc2[nH]c1=O)OCCO3` is higher in inhibition: 4.6% for the first, 12.4% for the second.

Going from `CN1CCOCCOCCN(C)C(=O)N2CCOCCOCCN(CCOCC2)C1=O` to `CC1=C(C)C(=O)C(N2CCOCC2)=CC1=O`, the inhibition falls from 3% to -17.5%.

Compared with `CC(=Nc1ccccc1)C1=C(O)CSC1=O`, `O=[N+]([O-])c1ccc2cn(-c3ccccc3)nc2c1` is lower in inhibition: -2.7% for the first, -4.3% for the second.

Compared with `CCOC(=O)C1C(c2ccccc2)N(C)OC1(O)C(F)(F)F` (stereo not drawn), `COc1ccc(NC(=O)c2sccc2C)cn1` is higher in inhibition: 6.7% for the first, 12.5% for the second.

Compared with `Cc1cc(C)n2c(SCc3ccc(Cl)cc3Cl)nnc2n1`, `COc1ccc(NC(=O)c2cc(OC)c(OC)c(OC)c2)cn1` is higher in inhibition: -3.9% for the first, 8.4% for the second.

`Cc1ccc(S(=O)OCC(=O)Nc2cc(Cl)ccc2N2CCOCC2)cc1` (stereo not drawn) was tested, and the inhibition was 52% (active).
In the case of `COc1ccc2c([N+](=O)[O-])c(Cl)[nH]c2c1`, the inhibition is reported as 67.9% (active).
In the case of `O=C(C1=C(c2ccccc2)C(=O)c2ccccc2C1=O)c1ccccc1`, the inhibition is reported as 71.6% (active).
For `O=C1NC(c2ccc(-c3ccccc3[N+](=O)[O-])o2)C(C(=O)c2ccc(Cl)cc2)C(O)(C(F)(F)F)N1` (stereo not drawn), the inhibition was 50.3% (active).
With `O=C1NC(c2ccc(-c3ccccc3[N+](=O)[O-])o2)C(C(=O)c2ccccc2)C(O)(C(F)(F)F)N1` (stereo not drawn) the inhibition was 50.5% (active).
With `COc1cc(C2/C(=C(\O)c3ccc4c(c3)CC(C)O4)C(=O)C(=O)N2CCCn2ccnc2)ccc1O` (stereo not drawn) the inhibition was 54.7% (active).
`CCN1CCc2c(C#N)c(N3CCOCC3)nc(NCCO)c2C1` was tested, and the inhibition was 57.2% (active).
With `c1ccc(CCNc2ccnc3cc4ccccc4cc23)cc1` the inhibition was 63.5% (active).
For `c1ccc2cc3c(NCCN4CCOCC4)ccnc3cc2c1`, the inhibition was 57% (active).
In the case of `CN(C)c1ccc2c(O)cc(=O)n(C)c2c1`, the inhibition is reported as 56.1% (active).
`CNC(=S)N(Cc1ccco1)Cc1cc2cc3c(cc2[nH]c1=O)OCCO3` was tested, and the inhibition was 52.2% (active).
In the case of `CC(C)(C)C1=CC(=O)C(N2CCOCC2)=CC1=O`, the inhibition is reported as 65.3% (active).
With `COc1ccccc1N=C(C)C1=C(O)CSC1=O` the inhibition was 54.1% (active).
In the case of `CCN(Cc1cc(=O)n2ccsc2n1)c1cccc2ccccc12`, the inhibition is reported as 67.3% (active).
For `COc1ccc(NC(=O)c2cc(Br)c(Br)s2)cn1`, the inhibition was 53.2% (active).
With `Cc1ccc(/C=C/C(=O)OCC(=O)N2CC(=O)Nc3ccccc32)o1` the inhibition was 55.2% (active).
